CYP2C9 inhib: blockers of cytochrome P450 2C9 activity – biochemical, luminescence, ADME assay, primary screen; CYP2C9 Supersomes, luciferin-H conversion; inhibition, % at 5 µM; 20% of 96,000 active;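 active = blocking of liver enzyme CYP2C9 beyond about 50% at 5 µM, limit read from the data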
CYP2C19 inh: blockers of cytochrome P450 2C19 activity – biochemical, luminescence, ADME assay, primary screen; 21% of 96,000 active; inhibition, % at 5 µM; P33261; CYP2C19 Supersomes, luciferin-H EGE luminescence, 30 min;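 active = CYP2C19 inhibition above a set limit at 5 µM in the primary screen, cut at about 50% in these data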;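 note: plate controls were negative control wells for no effect and 2.5 mM tranylcypromine positive control for full effect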
CYP2C9 act: human CYP2C9 activators, primary screen, biochemical, luminescence; recombinant CYP2C9, luciferin-H conversion; active compounds read high; factor 1 = untreated enzyme, 0 = blocked; activation factor at 5 µM; 1.4% of 96,000 active; AID 1024, 2008;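 active = activation factor of 2 or more for CYP2C9 at a 5 µM dose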;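 note: 0 = sulfaphenazole-blocked wells and 1 = vehicle-only wells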
Mac1 fbg enh: enhancers of CD11b/CD18 adhesion to fibrinogen, primary screen, K562 cells, luminescence | ATPlite luminescence | 0.07% of 93,000 active | activation, % at 10 µM | Integrin beta-2 (Homo sapiens) + Integrin alpha-M (Homo sapiens), P05107+P11215;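 active = 10 µM primary screen giving 50% or more activity, confirmed by 40% or more on retest at that dose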
Target sequence (P05107 whole entry, looked up, other chains not shown): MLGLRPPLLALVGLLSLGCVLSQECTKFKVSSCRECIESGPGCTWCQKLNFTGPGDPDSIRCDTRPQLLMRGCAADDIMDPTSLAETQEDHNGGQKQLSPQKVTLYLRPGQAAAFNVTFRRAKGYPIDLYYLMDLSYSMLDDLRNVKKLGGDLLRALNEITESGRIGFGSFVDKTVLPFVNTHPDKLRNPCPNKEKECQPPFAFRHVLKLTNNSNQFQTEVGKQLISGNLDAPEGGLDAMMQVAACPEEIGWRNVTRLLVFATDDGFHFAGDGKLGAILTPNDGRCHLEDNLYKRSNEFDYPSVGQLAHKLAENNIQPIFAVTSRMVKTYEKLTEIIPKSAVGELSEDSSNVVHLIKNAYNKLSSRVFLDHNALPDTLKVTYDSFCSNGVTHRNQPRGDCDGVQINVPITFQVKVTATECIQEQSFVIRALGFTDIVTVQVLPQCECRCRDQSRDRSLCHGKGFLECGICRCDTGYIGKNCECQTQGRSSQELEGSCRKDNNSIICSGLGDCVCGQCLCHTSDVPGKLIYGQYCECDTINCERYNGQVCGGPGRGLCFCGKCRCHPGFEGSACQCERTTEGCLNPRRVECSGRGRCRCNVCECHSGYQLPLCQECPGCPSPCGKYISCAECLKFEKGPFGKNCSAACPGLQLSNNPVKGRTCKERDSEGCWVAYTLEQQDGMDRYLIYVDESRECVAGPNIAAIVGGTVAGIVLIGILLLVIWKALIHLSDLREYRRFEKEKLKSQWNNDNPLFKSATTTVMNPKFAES
CD11b adhes inh: inhibitors of CD11b/CD18 adhesion to fibrinogen, primary screen, K562 cells, luminescence. Integrin beta-2 (Homo sapiens) + Integrin alpha-M (Homo sapiens), P05107+P11215. ATPlite luminescence; Mn2+ added to activate the integrin. AID 1497, 2009. inhibition, % at 10 µM. 0.54% of 93,000 active;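 active = primary inhibition of 50% or more at 10 µM, then 40% or more on retest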
CYP2C19 act: human CYP2C19 activators, primary screen, biochemical, luminescence; Cytochrome P450 2C19 (Homo sapiens), P33261; recombinant CYP2C19, luciferin-H EGE luminescence; active compounds read high; 0 = fully inhibited enzyme, 1 = untreated enzyme; activation factor at 5 µM; 96,000 tested, under 10 active;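 active = activation factor of at least 2 at 5 µM in the primary screen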;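 note: 0 = wells with 2.5 mM tranylcypromine and 1 = vehicle-only wells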
* hit, by the source's call; . = no result shown. An excerpt weighted towards active compounds, which were near 28% of everything screened.

SMILES | CYP2C9 inhib | CYP2C19 inh | CYP2C9 act | Mac1 fbg enh | CD11b adhes inh | CYP2C19 act
[O-][n+]1onc2c3cc(-c4ccccc4)nnc3ccc21 | 19 | 11 | 0.8 | -2 | -6 | 0.9
Cc1ccc(-c2nc3ccccc3c(C(=O)NCc3cccs3)c2C)cc1 | 95* | 87* | 0.1 | -4 | 0 | 0.1
Cc1ccc(C)n1-c1nc(=S)[nH][nH]1 | 88* | 76* | 0.1 | -2 | -7 | 0.2
Cc1ccc2c(c1)-c1c(ssc1=S)C(C)(C)N2C(=O)CSc1nncn1C | 43 | 76* | 0.6 | 3 | 6 | 0.2
COc1ccccc1NC(=O)CN(C)S(=O)(=O)c1ccc2c(c1)CCC(=O)N2 | 1 | 30 | 1 | -3 | 2 | 0.7
N#Cc1cccc(NC(=O)CSc2ccc3c4c(cccc24)C(=O)c2ccccc2-3)c1 | 74* | 30 | 0.3 | 62 | -2 | 0.7
CSc1nc(C)cc(SCC(=O)Nc2ccccc2)n1 | 67* | 90* | 0.3 | 1 | 4 | 0.1
COC(=O)c1ccccc1NC(=O)Cn1cc2c(n1)CCC(C)C2 (stereo not drawn) | 61* | 13 | 0.4 | 3 | -3 | 0.9
COCCN1Cc2cccc(C(=O)Nc3cccc(C)c3C)c2C1=O | 29 | 22 | 0.7 | -2 | -13 | 0.8
CCc1ccc(Nc2oc(C)cc(=O)c2C(C)=O)cc1 | 12 | 3 | 0.9 | -2 | 3 | 1
COCCOC(=O)c1c(C)oc2ccc(OC(=O)c3cccs3)cc12 | 98* | 71* | 0 | -1 | 5 | 0.3
CCNC(=S)N/N=C/c1ccc(OCC(=O)Nc2ccc(C)cc2)cc1 | 2 | 2 | 1 | -3 | -5 | 1
CCC1Oc2ccc(C)cc2N(CC(=O)NCCCN2CCN(Cc3ccccc3)CC2)C1=O (stereo not drawn) | 8 | 10 | 0.9 | 8 | -20 | 0.9
Cc1cc(C)c(Cc2c(C)nc3c(C(=O)NCc4ccco4)cnn3c2C)c(C)c1 | 78* | 8 | 0.2 | -5 | 79 | 0.9
Cn1c(=O)c2c(nc(SCCN3CCCCC3)n2Cc2ccc(Cl)cc2)n(C)c1=O | 20 | 8 | 0.8 | 0 | -11 | 0.9
Cc1occc1C(=O)NNC(=O)Cc1ccccc1 | 26 | 12 | 0.7 | . | . | 0.9
O=C(NNC1=C(C(=O)C(F)(F)F)CCC1)c1ccc(Br)cc1 | 69* | 7 | 0.3 | -10 | 97* | 0.9
CC(C)(C)n1nc2c(c1NC(=O)COc1ccc3ccccc3c1)CS(=O)C2 (stereo not drawn) | 10 | 35 | 0.9 | 4 | -2 | 0.7
CCOc1cc(S(=O)(=O)NCc2ccc(OC)cc2)c(OCC)cc1-n1cnnn1 | 85* | 31 | 0.1 | -1 | -6 | 0.7
CN(C)S(=O)(=O)c1ccc(C(=O)OCCCN=C2NS(=O)(=O)c3ccccc32)cc1 | 47 | 16 | 0.5 | -1 | -5 | 0.8
Cc1cc[n+](-c2nc3ccccc3nc2[N-]S(=O)(=O)c2ccccc2)cc1 | . | . | . | 0 | -8 | .
O=C1CCCN1c1ccc(S(=O)(=O)Oc2ccc(Cl)cc2)cc1[N+](=O)[O-] | 20 | 50 | 0.8 | . | . | 0.5
C=CCn1c(C)cc(C(=O)CSc2nnc(NC(C)C)s2)c1C | 18 | 73* | 0.8 | -2 | -4 | 0.3
Cc1ccccc1C(=O)NC(=S)Nc1sc2c(c1C#N)CCCC2 | 74* | 45 | 0.3 | -7 | 35 | 0.6
O=C(COC(=O)Cc1ccsc1)Nc1ccc(S(=O)(=O)N2CCOCC2)cc1 | . | . | . | 0 | -19 | .
SMILES | CYP2C9 inhib | CYP2C19 inh | CYP2C9 act | Mac1 fbg enh | CD11b adhes inh | CYP2C19 act
COCCn1c(-c2cc(OC)c(OC)c(OC)c2)nc2oc3ccccc3c(=O)c2c1=O | -25 | -15 | 1.2 | -1 | -11 | 1.1
COc1cc(CN2CCN(c3ccccc3F)CC2)cc(OC)c1O | 14 | 80* | 0.9 | -4 | -10 | 0.2
CCOC(=O)C(NC(=O)c1ccc(OC)cc1)(N1CCOCC1)C(F)(F)F (stereo not drawn) | 63* | 35 | 0.4 | -1 | -32 | 0.7
c1ccc2c(c1)OCC(c1nn3c(Cn4nnc5ccccc54)nnc3s1)O2 (stereo not drawn) | 34 | 35 | 0.7 | -2 | -31 | 0.7
CCOC(=O)C1=C(C)Nc2ccccc2N=C1NC(=O)c1cccc(S(=O)(=O)N(C)C)c1 | 93* | 27 | 0.1 | -5 | 7 | 0.7
CN1CCN(C(=O)c2ccc(Cl)c(S(=O)(=O)N3CCCCC3)c2)CC1 | 11 | 24 | 0.9 | 1 | -24 | 0.8
CCOC(=O)c1c(-c2ccccc2)csc1NC(=O)/C(C#N)=C/c1ccc(O)c(OC)c1 | . | . | . | 14 | 29 | .
CCOC(=O)Cc1csc(SCC(=O)Nc2cc(Cl)ccc2Oc2ccccc2)n1 | 94* | 91* | 0.1 | -3 | 74 | 0.1
Cc1cc(C)nc(SCc2nnc(SCC(=O)N3CCCc4ccccc43)o2)n1 | 6 | 80* | 0.9 | -1 | -18 | 0.2
O=c1c2ccccc2nc(COc2ccccc2)n1/N=C/c1ccco1 | 79* | 62* | 0.2 | -2 | -2 | 0.4
O=C(COc1ccc(Cl)cc1)NCc1nnc(SCC(=O)Nc2ccccc2)o1 | -96 | 17 | 2* | -7 | 0 | 0.8
Cc1nc(CCNC(=O)Cc2ccc(Cl)cc2)cs1 | 27 | 56* | 0.7 | -5 | 10 | 0.4
COc1ccc(C2C(C(=O)N3CCCC3)c3cc(OC)c(OC)cc3C(=O)N2C)cc1OC (stereo not drawn) | -8 | -18 | 1.1 | 2 | 9 | 1.2
O=C(OCc1nnc(-c2ccccc2)o1)c1ccc2ccccc2n1 | 21 | 33 | 0.8 | 5 | -30 | 0.7
COc1ccccc1-c1nnc2n1N=C(C)CS2 | -1 | 15 | 1 | -1 | -6 | 0.9
Cc1cc(N2CCC(C(=O)NCC3CC3)CC2)nc(-c2ccccc2)n1 | 62* | 73* | 0.4 | 7 | -10 | 0.3
COCCCNC(=O)CCN1C(=O)COc2ccccc21 | -12 | 0 | 1.1 | . | . | 1
COc1ccc(CN(Cc2cccnc2)C(=S)NCCc2ccccc2)cc1OC | 94* | 96* | 0.1 | . | . | 0
CC1CN(c2ccccc2)C(=O)CS1 (stereo not drawn) | 3 | -11 | 1 | -2 | -8 | 1.1
COc1ccc(S(=O)(=O)Nc2cc(C)ccc2OC)cc1C | 80* | 100* | 0.2 | -3 | 10 | 0
Cc1ccc(/C=C2\C(=O)Nc3ccccc32)o1 | . | . | . | -2 | 6 | .
O=C(NCCC1=CCCCC1)C1CCCN(S(=O)(=O)c2cccc3cccnc23)C1 (stereo not drawn) | -286 | 73* | 3.9* | 1 | 3 | 0.3
O=S(=O)(Cc1ccccc1Cl)N1CCCCC1 | -46 | 60* | 1.5 | -1 | 13 | 0.4
COCCn1c(SCC(=O)Nc2nc(C)c(Cl)cc2Cl)nc2ccccc21 | 22 | 96* | 0.8 | 1 | 3 | 0

Screening data as filed in PubChem.
